From PubChem BioAssay
Only some compounds are listed: those with a hit (about 2.4% of all), similar ones and a draw of the others.
FEN1 inh = inhibitors of human flap endonuclease 1 | P39748 | Recombinant FEN1 flap cleavage, fluorescence, 15 min | Potency, µM (top dose mostly 114 µM), for inactives: at the top dose activity change, negative = inhibition, usual class: inhibitors | 0.35% of 390,000 active | AID 588795; also: % is scaled to controls: 0 for no effect and ±100 for the full control effect; nearly all actives have a fitted effect of over 65% in size
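FEN1 at 10 nM, compound pretreatment for 15 min (room temperature), 50 nM final substrate to initiate; endpoint reads at 0 and 15 min; DMSO-only plates used as vehicle background.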
POLB inh = inhibitors of human DNA polymerase beta; Pol beta primer extension/strand displacement, fluorescence kinetic; 1.3% of 340,000 active; Potency, µM (doses to about 114 µM), for inactives: top-dose activity change, negative = inhibition, most hits filed as inhibitors; AID 485314; P06746; also: % is scaled to controls: 0 for no effect and ±100 for the full control effect
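Kinetic readout of DNA synthesis with strand displacement by Pol beta. Compound and 10 nM enzyme sit 15 min at room temperature; 50 nM substrate starts the reaction, read immediately and at 10 min.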
POLI inh = blocks human DNA polymerase iota activity; 1% of 390,000 active; Q9UNA4; Pol iota fluorescent replication assay, 10 min; Potency, µM (highest dose often 115 µM), for inactives: at the top dose activity, negative = inhibition, usual class: inhibitors
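Fluorescent replication assay read twice, at 0 min and 10 min after adding 50 nM (final) substrate. Enzyme (10 nM) and compounds were first incubated 15 min at room temperature; enzyme-free buffer wells were negative controls.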
POLK inh = inhibitors of human DNA polymerase kappa; purified Pol kappa, fluorescent DNA synthesis assay, 10 min; 0.53% of 400,000 active; Potency, µM (series often up to 107 µM), for the others: at the highest dose activity, negative = inhibition, usual class: inhibitors; AID 588579; also: % is scaled to controls: 0 for no effect and ±100 for the full control effect
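10 nM Pol kappa preincubated 15 min at room temperature with compounds, then reaction started with substrate at 50 nM final. Fluorescence read kinetically at 0 and 10 min; buffer-only wells served as negative control.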
WRN inhibitor = inhibitors of human WRN helicase; Q14191; WRN helicase unwinding, fluorescent forked duplex, kinetic; Potency, µM (highest dose often 114 µM), without a hit: at the highest dose activity change, negative = inhibition, hits mostly inhibitors; 0.46% of 360,000 active; AID 651768; also: % is scaled to controls: 0 for no effect and ±100 for the full control effect; nearly all actives have a fitted effect of over 55% in size
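Enzyme (20 nM final) and test compound sit together 15 min at room temperature before substrate addition. Substrate is a single-forked duplex oligonucleotide (100 nM) labelled with fluorophore and quencher, with 2 mM ATP; helicase unwinding raises red fluorescence, read kinetically.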
POLH inh = blocks human DNA polymerase eta activity. AID 588591. Q9Y253. 1.2% of 390,000 active. recombinant Pol eta, fluorescent DNA replication assay. Potency, µM (top dose mostly 114 µM), inactives show at the highest dose activity change, negative = inhibition, hits mostly inhibitors; also: % is scaled to controls: 0 for no effect and ±100 for the full control effect
Target sequence (Q9Y253 whole entry, looked up): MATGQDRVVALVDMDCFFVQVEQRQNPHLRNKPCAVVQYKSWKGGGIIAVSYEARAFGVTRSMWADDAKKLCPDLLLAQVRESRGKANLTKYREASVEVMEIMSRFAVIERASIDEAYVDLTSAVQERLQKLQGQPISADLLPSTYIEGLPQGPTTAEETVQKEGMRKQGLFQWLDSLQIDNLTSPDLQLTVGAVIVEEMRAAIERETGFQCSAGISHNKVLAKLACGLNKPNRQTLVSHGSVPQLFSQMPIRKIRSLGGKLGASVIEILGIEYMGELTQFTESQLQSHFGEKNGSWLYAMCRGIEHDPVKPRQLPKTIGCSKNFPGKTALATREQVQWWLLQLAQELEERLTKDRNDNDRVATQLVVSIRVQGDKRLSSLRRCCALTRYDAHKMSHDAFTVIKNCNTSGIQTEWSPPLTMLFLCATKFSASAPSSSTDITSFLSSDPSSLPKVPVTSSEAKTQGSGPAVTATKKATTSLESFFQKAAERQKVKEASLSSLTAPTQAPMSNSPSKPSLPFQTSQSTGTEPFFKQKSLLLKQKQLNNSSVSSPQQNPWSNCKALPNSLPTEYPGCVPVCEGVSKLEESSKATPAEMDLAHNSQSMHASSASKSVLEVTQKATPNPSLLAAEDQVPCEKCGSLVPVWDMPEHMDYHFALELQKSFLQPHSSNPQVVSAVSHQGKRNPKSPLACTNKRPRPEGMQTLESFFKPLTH
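Pol eta (10 nM) was preincubated with compounds for 15 min at room temperature, after which fluorescent replication substrate (50 nM final) was added to start the reaction. Fluorescence was read kinetically at 0 and 10 min.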
PGK validate = TbPGK inhibition, hit validation. shares compounds with POLK inh. TbPGK coupled GAPDH assay, Kinase-Glo luminescence. Potency, µM (doses to about 57.5 µM), inactives show at the highest dose activity change, negative = inhibition, hits mostly inhibitors. 79% of 500 active. AID 686980; also: % is scaled to controls: 0 for no effect and ±100 for the full control effect; nearly all actives have a fitted effect of over 65% in size
Pol iota confirm = Confirm cherry-picked inhibitors of human polymerase iota; shares compounds with POLK inh; Potency, µM, actives largely listed as inhibitors; Pol iota primer extension, TAMRA/BHQ fluorescence; 77% of 1,500 active
An asterisk follows results filed as active; i = inactive; ? = inconclusive; / = no result given; [ ] = dose if it differs, or a comment. Calls follow the shape of the dose curve; as a rule, active = well fitted curve in the direction sought with a large enough effect; inconclusive = small, poorly fitted or top-dose-only effect, or another doubt; inactive = no such curve, though single readings can be large; an effect the other way counts as inactive or inconclusive. Potency is read from the fitted curve at half-maximal effect.

SMILES	FEN1 inh	POLB inh	POLI inh	POLK inh	WRN inhibitor	POLH inh	others
Fc1ccccc1Nc1nc2ccccc2o1	-2.9%	-0.2%	9.4%	-6.2%	4.7%	-0.1%	PGK validate=18.3µM*
COc1ccccc1NS(=O)(=O)c1cc(NC(=O)c2ccc3c(c2)OCCO3)ccc1C	8.6%	27.5%	?	0.1%	-27.4%	-25.5%	PGK validate=2.3%
Cc1ccc2c(N)c(C)ccc2c1	-6.5%	15.4%	14.5%	-10.3%	-27.8%	-3.5%
Cc1c(Cl)cnc(NC(=O)COC(=O)CCc2nc3ccccc3s2)c1Cl	0.8%	10.7%	21.1%	1.0%[60.1 µM]	10.3%	2.8%
O=c1cc2oc3cc(O)c(O)cc3c(-c3ccccc3O)c-2cc1O	22.4µM*	39.8µM*	-26.6%	4.47µM*	i	?	PGK validate=1.16µM*
CCC(C(=O)NCCc1ccccc1)n1nc(C)c2sc3ccccc3c2c1=O (stereo not drawn)	-8.0%	?	42.7%	-3.7%	/	-11.3%
CCOc1ccc(Nc2cc(C)nc3nncn23)cc1	-10.7%	-3.9%	5.3%	-16.7%	/	-7.6%
CCCN(CCc1cccs1)[C@H]1CCc2c(O)cccc2C1	/	/	/	-3.6%[19.4 µM]	/	/
C=C(C)C(=O)Nc1cccc(C2=NOC3(C2)C[C@@H](C(N)=O)N(C(=O)c2cc([N+](=O)[O-])cc([N+](=O)[O-])c2)C3)c1 (stereo partly drawn)	12.6%	14.1µM*	?	?	-20.8%	20µM*	PGK validate=?
Cc1ccc(-c2nc3ccccc3o2)cc1NC(=S)NC(=O)/C=C/c1ccco1	-8.0%	39.8µM*	?	-17.6%	?	22.4µM*	Pol iota confirm=?
CCOc1ccc(/C=C2\SC(=S)N(CCC(=O)Nc3cccc(C(=O)O)c3)C2=O)cc1	-30.3%	-2.8%	?	-13.3%	-15.6%[57.1 µM]	44.7µM*	Pol iota confirm=75.2*
COc1cc(O)cc(OC)c1OC	/	/	/	-2.8%[60.1 µM]	/	/
CCOc1ccc(CCNC(=O)c2cc(Nc3ccc(C)cc3C)nc3ccccc23)cc1OCC	8.5%	15.1%	12.2%	4.0%	/	-16.3%
Cn1c2ccccc2c(=O)c2ccc(C#Cc3ccccn3)cc21	4.7%	25.1µM*	31.6µM*	-19.5%	-10.9%[11.6 µM]	28.2µM*	Pol iota confirm=?
Cc1ccc(NC(=O)CN2C(=O)S/C(=C\c3cccn3-c3cccc(C(=O)O)c3)C2=O)c(C)c1	?	10µM*	?	?	?	3.55µM*	PGK validate=9.19µM*
O=c1oc2ccccc2cc1-c1cn2ccccc2n1	-1.6%	6.6%	23.9%	0.4%	-7.9%	-10.7%	PGK validate=?
COc1ccccc1NC(=O)c1cc2ccccc2o/c1=N\O	-4.8%	20µM*	79.4µM*	-38.5%	100µM*	?	Pol iota confirm=?
COc1ccc(-n2c(SCC(=O)O)nc3sc4c(c3c2=O)CCCC4)cc1	-20.8%	-20.1%	11.6%	-1.0%	-0.8%	-0.3%
O=C(NCc1ccco1)c1cnc2ccccn2c1=O	-8.9%	-0.6%	-10.1%	-22.6%	2.5%	1.3%
COc1ccc(-c2nnc(Nc3nc4c(OC)cccc4s3)o2)c(OC)c1	?	-21.5%	?	-16.3%	-28.6%	?
CCn1c(=O)c2c(O)cc(=O)oc2c2ccccc21	?	27.1%	-7.8%	-7.3%	0.8%	0.7%
